High-throughput results from PubChem.
MEKK2 mut-MEK5 = signal of MEK5 binding to mutant human MEKK2 PB1 domain. bead flow cytometry, Alexa488-MEK5 binding to MEKK2 mutant. 0.35% of 290,000 active. percent response, % at 10 µM. AID 1530; in the data active means percent response above about 24%, passing the limit was not always enough
PREPL inh = inhibits the human prolyl oligopeptidase-like enzyme; Q4J6C6; recombinant PREPL, fluorescence polarization activity-based probe; inhibition, % at 5.96 µM; 0.68% of 320,000 active; AID 2751; in the data active means inhibition above about 43%;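 further: 0% = enzyme with DMSO and 100% = wells lacking enzyme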
Target sequence (Q4J6C6 whole entry, looked up): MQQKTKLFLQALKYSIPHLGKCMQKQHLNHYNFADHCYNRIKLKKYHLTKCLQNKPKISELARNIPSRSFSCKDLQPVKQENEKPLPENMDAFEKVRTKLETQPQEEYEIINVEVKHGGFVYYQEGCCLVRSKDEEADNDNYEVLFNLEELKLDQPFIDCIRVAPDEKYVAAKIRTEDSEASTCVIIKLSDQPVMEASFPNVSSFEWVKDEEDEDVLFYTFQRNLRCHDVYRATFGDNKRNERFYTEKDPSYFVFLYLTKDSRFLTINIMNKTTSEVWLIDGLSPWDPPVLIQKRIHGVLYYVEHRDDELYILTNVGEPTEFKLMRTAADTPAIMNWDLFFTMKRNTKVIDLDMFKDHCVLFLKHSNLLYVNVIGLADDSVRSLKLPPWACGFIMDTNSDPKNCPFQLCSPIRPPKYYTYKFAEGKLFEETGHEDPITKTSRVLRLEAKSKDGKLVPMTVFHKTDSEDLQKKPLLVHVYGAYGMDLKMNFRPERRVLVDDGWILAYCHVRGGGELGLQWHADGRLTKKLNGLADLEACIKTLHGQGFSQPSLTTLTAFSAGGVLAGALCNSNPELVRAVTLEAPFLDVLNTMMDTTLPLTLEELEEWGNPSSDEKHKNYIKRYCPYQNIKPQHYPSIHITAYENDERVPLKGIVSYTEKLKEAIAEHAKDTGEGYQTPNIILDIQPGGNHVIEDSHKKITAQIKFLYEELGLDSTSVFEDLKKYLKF
UBC13 inh = blocks human UBC13 polyubiquitin chain formation; P61088; TR-FRET; inhibition, % at 20 µM; 0.47% of 330,000 active; in the data active means inhibition above about 45%, passing the limit was not always enough
MEKK2 WT-MEK5 = raises or lowers MEK5 binding to wildtype human MEKK2 PB1 domain; 1.1% of 290,000 active; bead flow cytometry, Alexa488-MEK5 binding to MEKK2 WT; actives lie on both sides; binding response (% of control), % at 10 µM; in the data active means binding response below about 67% or above about 130%
ATG4B inh = inhibitors of human ATG4B cysteine protease | ATG4B cleavage of LC3-PLA2, NBD-HPC fluorescence, 1 h | inhibition, % at 8.33 µM | 0.51% of 340,000 active | AID 504462; in the data active means inhibition above about 40%
MEKK3 PB1 HTS = modulators (inhibitors or enhancers) of MEK5 binding to human MEKK3 PB1 domain; binding response (% of control), % at 10 µM; bead-based flow cytometry, Alexa488-MEK5 binding to MEKK3; actives lie on both sides; 0 = blocked by unlabeled MEK5, 100 = vehicle; 1.4% of 290,000 active; AID 1529; Q99759;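 active means binding response more than 3 SD above or below the average of its plate-row segment, actives on both sides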;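 further: Alexa488 bead fluorescence after subtracting the streptavidin-only scavenger bead signal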
MEKK2wt confirm = raises or lowers MEK5 binding to wildtype human MEKK2, retest; shares compounds with MEKK3 PB1 HTS; bead flow cytometry, Alexa488-MEK5 binding to MEKK2 WT; actives lie on both sides; binding response (% of control), % at 10 µM; 2.4% of 5,900 active; AID 1892; in the data active means binding response below about 16% or above about 210%; inactive means in between
MEKK2mut confirm = signal of MEK5 binding to mutant human MEKK2, retest | shares compounds with MEKK3 PB1 HTS | percent response, % at 10 µM | bead flow cytometry, Alexa488-MEK5 binding to MEKK2 mutant | AID 1893 | 2% of 5,900 active; in the data active means percent response mostly above about 71%, no sharp cut-off; inactive means mostly below about 38%;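 further: higher means compound restores mutant binding toward wildtype level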
MEKK3-MEK5 inh = MEKK3-MEK5 PB1 inhibition, single concentration confirmation | shares compounds with MEKK3 PB1 HTS | bead flow cytometry, Alexa488-MEK5 binding to MEKK3; hits give low values | binding response (% of control), % at 10 µM | 1.8% of 5,900 active | AID 1894;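 active means binding response below 72% of control, or above a set upper limit, though filed actives all read lower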;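 further: 100% = DMSO only wells and 0% = binding blocked by excess unlabeled MEK5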
Numbers without * were called inactive; / = no result given; [ ] = remark or other dose. The list is not random: actives were taken first. Their share in the collection is about 3.1%.

SMILES	MEKK2 mut-MEK5	PREPL inh	UBC13 inh	MEKK2 WT-MEK5	ATG4B inh	MEKK3 PB1 HTS	MEKK2wt confirm	MEKK2mut confirm	MEKK3-MEK5 inh
CS(=O)(=O)N1CCN(c2ccc(NC(=O)c3ccccc3)cc2)CC1	0	4	-4	101	-4	110	/	/	/
CC(C)CNC(=O)NC(=O)COC(=O)c1cccc(NS(=O)(=O)c2ccc(F)c(F)c2)c1	1	10	6	109	-2	134*	104	7	101
O=C(NNC(=O)c1cccs1)c1ccc(Cl)c(Cl)c1	2	-1	-6	109	3	149*	97	-2	97
CN(c1cccc2cccnc12)S(=O)(=O)c1ccccc1	-2	-2	-2	103	-10	103	/	/	/
Cc1ccc(S(=O)(=O)N2CCOCC2)cc1NC(=O)CSc1nnc(NC2CC2)s1	/	9	7	/	-1	/	/	/	/
Cc1ccc(OCC(=O)N[C@@H](C)c2nnc3ccccn23)cc1C	-4	2	-6	101	17	99	/	/	/
CCOc1ccccc1NC(=O)c1ccc2c(c1)C(=O)N(CC)C2=O	14	14	3	102	1	101	/	/	/
O=C1NN(c2ccc(Cl)c(Cl)c2)C(=O)/C1=C/c1cccc(OC(=O)c2cccs2)c1	-3	42	-13	96	/	100	/	/	/
CCc1cccc(CC)c1-n1c(SCC(=O)N2CCCc3ccccc32)nc(O)cc1=O	/	6	-7	/	11	/	/	/	/
O=C1C2CC=CCC2C(=O)N1Cc1ccccc1Cl (stereo unspecified)	-3	5	-5	99	-9	99	/	/	/
CCC(=O)Nc1ccc(N2CCN(C(=O)c3ccccc3C)CC2)cc1	-4	10	11	92	7	86	/	/	/
COC(=O)CCC1(C(N)=O)CCC(=O)c2ccccc21 (stereo unspecified)	/	/	/	/	2	/	/	/	/
COc1ccc(/C=N/NC(=O)CCn2cnc(-c3ccccc3)c2-c2ccccc2)cc1OC	0	7	14	98	-15	64*[inhibitor]	75	-15	72
NNC(=O)Cn1nc(-c2ccccc2)c2ccccc2c1=O	-51	/	-5	3.0*[inhibitor]	-1	2.0*[inhibitor]	105	4	105
O=C1CC(N2CCOCC2)C(=O)N1CCN1C(=O)CC(N2CCOCC2)C1=O (stereo unspecified)	-16	8	-3	2.0*[inhibitor]	-5	2.0*[inhibitor]	98	-1	97
Cc1ccc(C(=O)N2CCN(c3ccc(NC(=S)NC(=O)c4cccs4)cc3)CC2)cc1	1	15	12	103	-1	104	/	/	/
CN(C)S(=O)(=O)c1cccc(NC(=S)Nc2ccc(Cl)cc2Cl)c1	1	6	-8	106	-3	105	/	/	/
O=C(NNc1c(Cl)cncc1Cl)c1sccc1Cl	27	-2	4	128	-6	132*	99	1	104
C#CCOCCOCCOCCNc1nc(N2CCN(C(=O)[C@H]([C@@H](C)CC)n3cc([C@@H](N)CC(C)C)nn3)CC2)nc(N2CCN(C(=O)[C@H](CCCCN)n3cc([C@@H](N)C(C)CC)nn3)CC2)n1 (stereo partly specified)	33	11	37	146*	-7	105	141	23	108
Cc1cc(-c2nnnn2-c2cc(Cl)cc(Cl)c2)no1	26	-10	1	112	-5	131*	99	-9	101
CCN1CCC(C(N)=O)CC1	-35	0	-2	0.0*[inhibitor]	-7	0.0*[inhibitor]	100	5	105
CN1CCN(C(=O)C2=C[C@H](c3ccc(C(F)(F)F)cc3)C[C@H](OCCCCO)O2)CC1	2	20	1	101	-1	100	/	/	/
C(=N\NC1=Nc2cccc3cccc1c23)/c1ccccc1	1	24	-16	92	-24	101	/	/	/
CN(Nc1cccc(Cl)c1)c1cccc(Cl)c1	/	/	/	/	20	/	/	/	/
CN=C1N(C)C[C@@H]2[C@@H]3C(=O)N(C)C(=O)[C@@H]3[C@](C)(C(=O)OC)N12	/	/	/	/	2	/	/	/	/
SMILES	MEKK2 mut-MEK5	PREPL inh	UBC13 inh	MEKK2 WT-MEK5	ATG4B inh	MEKK3 PB1 HTS	MEKK2wt confirm	MEKK2mut confirm	MEKK3-MEK5 inh
CCN1CCN(c2ncnc3sc(C)c(-c4ccccc4)c23)CC1	-1	-3	4	106	-7	100	/	/	/
COc1ccc(/C=C/c2cc(C(F)(F)F)on2)cc1	-23	-1	3	57	5	50*[inhibitor]	112	7	105
Cc1ccc(CNC(=O)CCc2nnc(Cc3ccc(-c4ccccc4)cc3)o2)o1	-10	5	3	91	2	104	/	/	/
COc1ccc(-n2cc(CNCc3cnc4ccccn34)c(-c3cccc(F)c3)n2)cc1	59*	8	18	170*	0	106	151	41	116
CCc1nnc(NC(=O)CN2CCN(Cc3ccc(C)cc3)CC2)s1	5	9	7	104	-2	105	/	/	/
CN(CC(=O)Nc1ccccc1Br)C(=O)CNC(=O)c1ccc(Oc2ccccc2)cc1	6	2	4	102	-6	99	/	/	/
COc1ccc(CCC(=O)Nc2cc(Cl)ccc2N2CCN(C)CC2)cc1	25*	0	1	117	-12	101	124	14	108
COc1ccc(OC)c(-c2nc(C(=O)NC3CCN(Cc4ccccc4)CC3)cc3c2[nH]c2ccccc23)c1	24*	-2	14	146*	-9	104	153	40	111
CC(=O)c1cccc(NC2c3ccccc3C(=O)N2Cc2ccco2)c1 (stereo unspecified)	30	4	-4	119	-5	134*	93	-3	93
O=c1[nH]c(NNC(=S)NC2CCCCC2)nc2c1C1(CCCC1)Cc1ccccc1-2	-1	-2	-6	103	6	99	/	/	/
Cc1nc2ccccc2c(=O)n1NC(=O)c1ccccc1Br	6	-14	9	105	1	106	/	/	/
O=C(O)/C=C/S(=O)(=O)c1ccc2ccccc2c1	4	-11	4	103	-8	105	/	/	/
Cc1ccc(C(C(=O)NC2CCCC2)N(C(=O)CNC(=O)c2cccs2)c2cccnc2)o1 (stereo unspecified)	4	5	7	106	-1	71*[inhibitor]	102	2	104
COc1ccc(C(=O)CSc2n[nH]c(C)n2)cc1[N+](=O)[O-]	-14	13	5	59	6	46*[inhibitor]	104	1	101
C#CNC(=O)C1(CC=C)CCNCC1	/	-2	-1	/	-5	/	/	/	/
